{"source": "paper PMC8384837", "about": "“Expanding the binding specificity for RNA recognition by a PUF domain”", "experiment_in_all_cases": "yeast three-hybrid, YBZ-1, SC-Leu-His + 0.5 mM 3-AT, 4 days", "conditions_in_all_cases": "tags: N-Gal4 AD-HA kept; label: inside an RPR1-promoter hybrid RNA with tandem MS2 sites; ssRNA", "key": {"PUM1 PUF domain R1-GFR": {"target": "PUM1 PUF domain R1-GFR (Homo sapiens, UniProt Q14671 828-1176, S863G;R864F;Q867R)", "sequence (Q14671 828-1176 S863G/R864F/Q867R)": "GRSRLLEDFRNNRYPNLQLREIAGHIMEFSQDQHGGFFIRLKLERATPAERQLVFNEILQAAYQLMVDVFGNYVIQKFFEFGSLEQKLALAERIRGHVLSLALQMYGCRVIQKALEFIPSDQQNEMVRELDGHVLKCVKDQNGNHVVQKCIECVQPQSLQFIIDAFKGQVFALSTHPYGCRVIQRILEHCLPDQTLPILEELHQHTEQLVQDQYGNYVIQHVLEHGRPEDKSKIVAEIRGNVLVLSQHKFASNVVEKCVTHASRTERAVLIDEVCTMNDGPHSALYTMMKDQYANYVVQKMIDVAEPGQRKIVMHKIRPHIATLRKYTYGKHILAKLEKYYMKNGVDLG", "how_it_was_run": "(§1)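 Repeat regions from input (SC-Leu) and selection (SC-Leu-His + 0.5 mM 3-AT) plates were PCR-amplified and Illumina-sequenced after four days of growth. The cells were strain YBZ-1 with a LexA–MS2 coat fusion and a HIS3 reporter, co-expressing Pumilio-1 PUF domain libraries and matching RNA elements from a centromeric plasmid. The interaction score is the log change in variant frequency from input to selection, taken in log2 with a pseudocount of 1 for absent variants.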"}, "PUM1 PUF domain R1-KMS": {"target": "PUM1 PUF domain R1-KMS (Homo sapiens, UniProt Q14671 828-1176, S863K;R864M;Q867S)", "sequence (Q14671 828-1176 S863K/R864M/Q867S)": "as the sequence (Q14671 828-1176 S863G/R864F/Q867R) above, with G36K, F37M, R40S counted along it", "how_it_was_run": "as §1"}, "PUM1 PUF domain R1-KGA": {"target": "PUM1 PUF domain R1-KGA (Homo sapiens, UniProt Q14671 828-1176, S863K;R864G;Q867A)", "sequence (Q14671 828-1176 S863K/R864G/Q867A)": "as the sequence (Q14671 828-1176 S863G/R864F/Q867R) above, with G36K, F37G, R40A counted along it", "how_it_was_run": "as §1"}, "PUM1 PUF domain R8-SFR": {"target": "PUM1 PUF domain R8-SFR (Homo sapiens, UniProt Q14671 828-1176, N1122S;Y1123F;Q1126R)", "sequence (Q14671 828-1176 N1122S/Y1123F/Q1126R)": "as the sequence (Q14671 828-1176 S863G/R864F/Q867R) above, with G36S, F37R, R40Q, N295S, Y296F, Q299R counted along it", "how_it_was_run": "as §1"}, "PUM1 PUF domain R5-KFG": {"target": "PUM1 PUF domain R5-KFG (Homo sapiens, UniProt Q14671 828-1176, C1007K;R1008F;Q1011G)", "sequence (Q14671 828-1176 C1007K/R1008F/Q1011G)": "as the sequence (Q14671 828-1176 S863G/R864F/Q867R) above, with G36S, F37R, R40Q, C180K, R181F, Q184G counted along it", "how_it_was_run": "as §1"}, "PUM1 PUF domain R5-ERS": {"target": "PUM1 PUF domain R5-ERS (Homo sapiens, UniProt Q14671 828-1176, C1007E;Q1011S)", "sequence (Q14671 828-1176 C1007E/Q1011S)": "as the sequence (Q14671 828-1176 S863G/R864F/Q867R) above, with G36S, F37R, R40Q, C180E, Q184S counted along it", "how_it_was_run": "as §1"}, "PUM1 PUF domain R5-DWG": {"target": "PUM1 PUF domain R5-DWG (Homo sapiens, UniProt Q14671 828-1176, C1007D;R1008W;Q1011G)", "sequence (Q14671 828-1176 C1007D/R1008W/Q1011G)": "as the sequence (Q14671 828-1176 S863G/R864F/Q867R) above, with G36S, F37R, R40Q, C180D, R181W, Q184G counted along it", "how_it_was_run": "as §1"}, "PUM1 PUF domain R7-NTG": {"target": "PUM1 PUF domain R7-NTG (Homo sapiens, UniProt Q14671 828-1176, S1079N;N1080T;E1083G)", "sequence (Q14671 828-1176 S1079N/N1080T/E1083G)": "as the sequence (Q14671 828-1176 S863G/R864F/Q867R) above, with G36S, F37R, R40Q, S252N, N253T, E256G counted along it", "how_it_was_run": "as §1"}, "PUM1 PUF domain R3-MRE": {"target": "PUM1 PUF domain R3-MRE (Homo sapiens, UniProt Q14671 828-1176, C935M;Q939E)", "sequence (Q14671 828-1176 C935M/Q939E)": "as the sequence (Q14671 828-1176 S863G/R864F/Q867R) above, with G36S, F37R, R40Q, C108M, Q112E counted along it", "how_it_was_run": "as §1"}, "PUM1 PUF domain R8-IWK": {"target": "PUM1 PUF domain R8-IWK (Homo sapiens, UniProt Q14671 828-1176, N1122I;Y1123W;Q1126K)", "sequence (Q14671 828-1176 N1122I/Y1123W/Q1126K)": "as the sequence (Q14671 828-1176 S863G/R864F/Q867R) above, with G36S, F37R, R40Q, N295I, Y296W, Q299K counted along it", "how_it_was_run": "as §1"}}}
{"sequence": "GGCUAGAACUAGUGGAUCCCCCGGCGCCCGGCGGCUCGAGCCCGGGUAAGUGUAAAUUGUCUGCAUGCCGCCGGGCGCCAUGCCUGCAGGUCGACUCUAGAAAACAUG", "values": [{"measurement": "binding signal", "setting": "PUM1 PUF domain R1-GFR", "value": "2.65 log2 enrichment (interaction score)"}, {"measurement": "binding signal", "setting": "PUM1 PUF domain R1-KMS", "value": "3.69 log2 enrichment (interaction score)"}, {"measurement": "binding signal", "setting": "PUM1 PUF domain R1-KGA", "value": "3.21 log2 enrichment (interaction score)"}]}
{"sequence": "GGCUAGAACUAGUGGAUCCCCCGGCGCCCGGCGGCUCGAGCCCGGGUAAGUGUAAAUAGUCUGCAUGCCGCCGGGCGCCAUGCCUGCAGGUCGACUCUAGAAAACAUG", "values": [{"measurement": "binding signal", "setting": "PUM1 PUF domain R8-SFR", "value": "5.31 log2 enrichment (interaction score)"}, {"measurement": "binding signal", "setting": "PUM1 PUF domain R5-KFG", "value": "3.88 log2 enrichment (interaction score)"}, {"measurement": "binding signal", "setting": "PUM1 PUF domain R5-ERS", "value": "3.92 log2 enrichment (interaction score)"}, {"measurement": "binding signal", "setting": "PUM1 PUF domain R5-DWG", "value": "2.74 log2 enrichment (interaction score)"}]}
{"sequence": "GGCUAGAACUAGUGGAUCCCCCGGCGCCCGGCGGCUCGAGCCCGGGUAAGUGUCAAUAGUCUGCAUGCCGCCGGGCGCCAUGCCUGCAGGUCGACUCUAGAAAACAUG", "values": [{"measurement": "binding signal", "setting": "PUM1 PUF domain R5-KFG", "value": "5.1 log2 enrichment (interaction score)"}, {"measurement": "binding signal", "setting": "PUM1 PUF domain R5-ERS", "value": "0.61 log2 enrichment (interaction score)"}, {"measurement": "binding signal", "setting": "PUM1 PUF domain R5-DWG", "value": "2.09 log2 enrichment (interaction score)"}]}
{"sequence": "GGCUAGAACUAGUGGAUCCCCCGGCGCCCGGCGGCUCGAGCCCGGGUAAGUUUAAAUAGUCUGCAUGCCGCCGGGCGCCAUGCCUGCAGGUCGACUCUAGAAAACAUG", "values": [{"measurement": "binding signal", "setting": "PUM1 PUF domain R7-NTG", "value": "5.69 log2 enrichment (interaction score)"}]}
{"sequence": "GGCUAGAACUAGUGGAUCCCCCGGCGCCCGGCGGCUCGAGCCCGGGUAAGUGUGAAUAGUCUGCAUGCCGCCGGGCGCCAUGCCUGCAGGUCGACUCUAGAAAACAUG", "values": [{"measurement": "binding signal", "setting": "PUM1 PUF domain R5-ERS", "value": "2.69 log2 enrichment (interaction score)"}, {"measurement": "binding signal", "setting": "PUM1 PUF domain R5-DWG", "value": "4.74 log2 enrichment (interaction score)"}]}
{"sequence": "GGCUAGAACUAGUGGAUCCCCCGGCGCCCGGCGGCUCGAGCCCGGGUAAGUGUAAGUAGUCUGCAUGCCGCCGGGCGCCAUGCCUGCAGGUCGACUCUAGAAAACAUG", "values": [{"measurement": "binding signal", "setting": "PUM1 PUF domain R3-MRE", "value": "5.14 log2 enrichment (interaction score)"}]}
{"sequence": "GGCUAGAACUAGUGGAUCCCCCGGCGCCCGGCGGCUCGAGCCCGGGUAAGUGUUAAUAGUCUGCAUGCCGCCGGGCGCCAUGCCUGCAGGUCGACUCUAGAAAACAUG", "values": [{"measurement": "binding signal", "setting": "PUM1 PUF domain R5-KFG", "value": "5.35 log2 enrichment (interaction score)"}, {"measurement": "binding signal", "setting": "PUM1 PUF domain R5-DWG", "value": "5.02 log2 enrichment (interaction score)"}]}
{"sequence": "GGCUAGAACUAGUGGAUCCCCCGGCGCCCGGCGGCUCGAGCCCGGGUAAGUGUAAAUCGUCUGCAUGCCGCCGGGCGCCAUGCCUGCAGGUCGACUCUAGAAAACAUG", "values": [{"measurement": "binding signal", "setting": "PUM1 PUF domain R1-GFR", "value": "5.46 log2 enrichment (interaction score)"}, {"measurement": "binding signal", "setting": "PUM1 PUF domain R1-KGA", "value": "3.08 log2 enrichment (interaction score)"}]}
{"sequence": "GGCUAGAACUAGUGGAUCCCCCGGCGCCCGGCGGCUCGAGCCCGGGUAAGGGUAAAUAGUCUGCAUGCCGCCGGGCGCCAUGCCUGCAGGUCGACUCUAGAAAACAUG", "values": [{"measurement": "binding signal", "setting": "PUM1 PUF domain R8-IWK", "value": "2.04 log2 enrichment (interaction score)"}]}
{"sequence": "GGCUAGAACUAGUGGAUCCCCCGGCGCCCGGCGGCUCGAGCCCGGGUAAGUGUAAUUAGUCUGCAUGCCGCCGGGCGCCAUGCCUGCAGGUCGACUCUAGAAAACAUG", "values": [{"measurement": "binding signal", "setting": "PUM1 PUF domain R3-MRE", "value": "0.23 log2 enrichment (interaction score)"}]}
{"sequence": "GGCUAGAACUAGUGGAUCCCCCGGCGCCCGGCGGCUCGAGCCCGGGUAAGCGUAAAUAGUCUGCAUGCCGCCGGGCGCCAUGCCUGCAGGUCGACUCUAGAAAACAUG", "values": [{"measurement": "binding signal", "setting": "PUM1 PUF domain R8-SFR", "value": "4.79 log2 enrichment (interaction score)"}]}
